Screening results as filed in PubChem.
An excerpt weighted towards active compounds, which were near 11% of everything screened.
Vaccinia mCherry: qHTS for Stage-Specific Inhibitors of Vaccinia Orthopoxvirus: mCherry Reporter Primary qHTS; Vaccinia virus mCherry reporter infection, fluorescence; Potency, µM (series often up to 36.5 µM), for the others: at the highest dose activity change, negative = inhibition, most hits filed as inhibitors; 310,000 tested, 0.63% active; AID 720579, 2013; calls by dose curve; tested in A549 cells; also: % is scaled to controls: 0 for no effect and ±100 for the full control effect; nearly all actives have a fitted effect of over 35% in size
HCV inh: qHTS Assay for Inhibitors of Hepatitis C Virus (HCV); Huh7.5.1 HCVcc-Cre infection, luciferase reporter, 44 h; Potency, µM (doses to about 41.8 µM), for the others: at the top dose activity change, negative = inhibition, actives largely listed as inhibitors; 340,000 tested, 3.4% active; AID 651820, 2012; also: % is scaled to controls: 0 for no effect and ±100 for the full control effect
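A cell-based infection assay in which seeded cells (1,000 per well) receive test compound after 4 h, are inoculated with HCVcc-Cre at approximately 0.5 moi, and are incubated 44 h before luminescence detection.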
NS1 inh: qHTS Assay for Inhibitors of Influenza NS1 Protein Function | Potency, µM (top dose mostly 46.1 µM), for the others: at the top dose activity, positive = more growth | AID 2326, 2010 | 270,000 tested, 0.4% active; calls by dose curve; also: actives are rising curves; nearly all actives have a fitted effect of over 50% in size
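In this qHTS, NS1 from influenza A is expressed in budding yeast, where it slows growth. Cells are switched from glucose to 2% galactose medium (pH 6.0, -URA), treated with compound, and growth recovery is read at OD600.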
Pf growth 96h: Primary qHTS for delayed death inhibitors of the malarial parasite plastid, 96 hour incubation. P. falciparum luciferase reporter growth, 96 h. Potency, µM (titrated, usually from 28.7 µM), for inactives: at the top dose activity change, negative = inhibition, actives largely listed as inhibitors. 320,000 tested, 6.9% active. AID 504834, 2011; also: % is scaled to controls: 0 for no effect and ±100 for the full control effect
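Cell-based qHTS: luciferase-tagged P. falciparum in erythrocytes (2% hematocrit, 0.05% parasitemia final) incubated with compounds for 96 hours, 37 C, 5% CO2; luciferase detection reagent then added and luminescence measured.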
Pf growth 48h: Primary qHTS for delayed death inhibitors of the malarial parasite plastid, 48 hour incubation; P. falciparum luciferase growth in erythrocytes, 48 h; Potency, µM (top dose mostly 28.7 µM), without a hit: at the top dose activity change, negative = inhibition, actives largely listed as inhibitors; 310,000 tested, 5.9% active; also: % is scaled to controls: 0 for no effect and ±100 for the full control effect
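Luciferase-expressing parasites in RBCs, 2% Hct / 0.1% parasitemia final; RPMI 1640 + 0.5% Albumax; 37 C, 5% CO2, one generation; luminescence read-out, lower signal = inhibition.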
Vaccinia Venus: qHTS for Stage-Specific Inhibitors of Vaccinia Orthopoxvirus: Venus Reporter Primary qHTS; Vaccinia virus Venus reporter expression, fluorescence; Potency, µM (doses to about 36.5 µM), without a hit: at the top dose activity change, negative = inhibition, most hits filed as inhibitors; 330,000 tested, 0.46% active; calls by dose curve; tested in A549 cells; also: % is scaled to controls: 0 for no effect and ±100 for the full control effect; nearly all actives have a fitted effect of over 30% in size
The depositor's hits bear a star; [ ] = remark or other dose. Unless noted, calls follow the shape of the dose curve; as a rule, active = well fitted inhibition curve with a large enough effect; inconclusive = small, poorly fitted or top-dose-only effect, or another doubt; inactive = no such curve, though single readings can be large or run the other way. Potency is read from the fitted curve at half-maximal effect.

`CSc1nc(C)c2cc(C)oc2n1` gave HCV inh -9%, NS1 inh -15%, Pf growth 96h 0.37µM*, Pf growth 48h 16% and Vaccinia Venus -29%.
Cc1ccc(C)c(S(=O)(=O)N2CCCCC2CCNC(=O)C(=O)NCc2ccccc2)c1 (stereo not given) was read as Vaccinia mCherry inconclusive, HCV inh 22µM*, Pf growth 96h inconclusive, Pf growth 48h inconclusive and Vaccinia Venus inconclusive.
For Oc1ccc(/C=N/N=C(c2ccccc2)c2ccccc2)c(O)c1O the results were Vaccinia mCherry inconclusive, HCV inh 3%, NS1 inh -4%, Pf growth 96h inconclusive, Pf growth 48h inconclusive and Vaccinia Venus -6%.
Screening O=C(O)[C@H](Cc1ccccc1)N1Cc2ccccc2C1=O returned Vaccinia mCherry 0%, HCV inh 24%, NS1 inh -2%, Pf growth 96h 16% and Vaccinia Venus 11%.
`CCOc1ccc(NC(=O)CN(C)C(=O)COc2cccc3c2OC(C)(C)C3)cc1OCC` gave HCV inh inconclusive, Pf growth 96h inconclusive and Pf growth 48h 13µM*.
COc1ccc(/C=N/NC(=S)N[C@H]2CC3CCC2C3)cc1 (stereo not given in full) was read as Vaccinia mCherry -7%, HCV inh -30%, NS1 inh 1%, Pf growth 96h 5.2µM*, Pf growth 48h 4.1µM* and Vaccinia Venus -2%.
Screening Cc1cc([N+](=O)[O-])ccc1NC(=O)CCC(=O)N1CCCCC1 returned Vaccinia mCherry inactive, HCV inh -2%, NS1 inh -11%, Pf growth 96h inconclusive, Pf growth 48h 30% and Vaccinia Venus -4%.
CN(CC(=O)Nc1ccc([N+](=O)[O-])cc1Br)Cc1c(F)cccc1Cl was read as Vaccinia mCherry -11%[7.34 µM], HCV inh 14µM*, NS1 inh -5%, Pf growth 96h -18%, Pf growth 48h inconclusive and Vaccinia Venus -2%[7.34 µM].
Screening CC(=O)Nc1cccc(OCC(=O)Nc2cccc(S(=O)(=O)N3CCCC3)c2)c1 returned Vaccinia mCherry inactive, HCV inh inconclusive, Pf growth 96h inconclusive, Pf growth 48h inconclusive and Vaccinia Venus -13%.
Screening O=C(CNC(=O)c1ccccc1F)NCCc1ccc(Cl)cc1 returned Vaccinia mCherry -4%, HCV inh 15%, NS1 inh 0%, Pf growth 96h 55%, Pf growth 48h 3% and Vaccinia Venus 0%.
`Cc1ccc(NC(=O)COC(=O)[C@@H]2CC(O)CN2S(=O)(=O)c2ccc3c(c2)OCCO3)cc1` (stereo not given in full) gave Vaccinia mCherry -17%, HCV inh 20% and Vaccinia Venus -13%.
`COc1ccc(C(=O)C[n+]2cccc3cc(C)ccc32)cc1` gave Vaccinia mCherry -29%, HCV inh -19%, NS1 inh 4%, Pf growth 96h inconclusive, Pf growth 48h 15µM* and Vaccinia Venus 9%.
Screening Cc1nn2c(NCCN(C)C)c3c(nc2c1-c1ccccc1)CCCC3 returned Vaccinia mCherry -25%, HCV inh 7.1µM*, NS1 inh 2%, Pf growth 96h 2.1µM*, Pf growth 48h inconclusive and Vaccinia Venus -13%.
For N#CCCN1CCN(S(=O)(=O)c2ccc(C3CCCCC3)cc2)CC1 the results were HCV inh inconclusive, Pf growth 96h 43% and Pf growth 48h -6%.
`CCOC(=O)c1c(S(=O)(=O)N2CCCCC2C)c(C)n(C)c1C` (stereo not given) gave HCV inh 20%, NS1 inh -1%, Pf growth 96h 1.7µM* and Pf growth 48h 13%.
For O=C(Nc1ccncc1)C1c2ccccc2Oc2ccccc21 the results were HCV inh 20%, NS1 inh -10% and Pf growth 48h 5.9µM*.
`CC(=O)c1ccc(OCCCC(=O)N(CCC2=CCCCC2)c2c(N)n(Cc3ccccc3)c(=O)[nH]c2=O)cc1` gave Vaccinia mCherry -28%, HCV inh inconclusive, Pf growth 96h inconclusive, Pf growth 48h inconclusive and Vaccinia Venus -16%.
For Cc1ccc(C)c(S(=O)(=O)Nc2ccc3[nH]c(=O)[nH]c3c2)c1 the results were Vaccinia mCherry -28%, HCV inh -29%, NS1 inh 15%, Pf growth 96h 30%, Pf growth 48h -2% and Vaccinia Venus -1%.
For CN1CCN(C(c2ccccc2)c2ccccc2)CC1 the results were Vaccinia mCherry inconclusive, HCV inh inconclusive, Pf growth 96h 6%, Pf growth 48h inconclusive and Vaccinia Venus -17%.
CC(C)CCNC(=O)C1CCCN(S(=O)(=O)c2ccc3c(c2)CC(C)N3C(=O)C2CC2)C1 (stereo not given) was read as Vaccinia mCherry 12%[7.34 µM], HCV inh -18%, NS1 inh -8%, Pf growth 96h -31%, Pf growth 48h 0% and Vaccinia Venus 0%[7.34 µM].
Screening CCc1ccc(NC(=O)C(=O)NCCN2CCN(Cc3ccc([N+](=O)[O-])cc3)CC2)cc1 returned Vaccinia mCherry -11%, HCV inh -21%, NS1 inh -3%, Pf growth 96h 45%, Pf growth 48h 26% and Vaccinia Venus -10%.
Cc1cc(OCC(=O)N2CCC(C(=O)O)(c3ccccc3)CC2)c2c(C)cc(=O)oc2c1 was read as Vaccinia mCherry -8%, HCV inh 37%, NS1 inh 13%, Pf growth 96h 0%, Pf growth 48h 12% and Vaccinia Venus -12%.
For Cc1ccc(N2CN(CCc3ccccc3)CNC2=S)cc1 the results were HCV inh 5%, NS1 inh -1%, Pf growth 96h inconclusive and Pf growth 48h 9.3µM*.
For C=C(C)CNC(=S)N/N=C(\C)c1ccc(OC)cc1 the results were Vaccinia mCherry inconclusive, HCV inh inconclusive, NS1 inh -17%, Pf growth 96h -32%, Pf growth 48h 13µM* and Vaccinia Venus -23%.
Screening CCOc1cc(CNCCO)ccc1OCC(=O)NC(C)(C)C returned Vaccinia mCherry -12%, HCV inh -4%, NS1 inh 4%, Pf growth 96h inconclusive, Pf growth 48h 2% and Vaccinia Venus 2%.
Screening O=C(CSCc1ccc(F)cc1)Nc1ccc(N2CCOCC2)cc1N1CCOCC1 returned HCV inh -12%, Pf growth 96h 13µM* and Pf growth 48h 5.9µM*.
Screening CN(Cc1cccs1)C(=O)c1cc(S(=O)(=O)N2CCOCC2)ccc1N1CCCC1 returned HCV inh 3%, Pf growth 96h 12% and Pf growth 48h -7%.
